Data published in PubChem BioAssay (Tox21).
Active and inactive are the calls of the source. Calls come from the whole dose curve; as a rule, active = well fitted curve in the direction sought with a large enough effect in the repeat runs; inconclusive = weak or mixed curves; inactive = flat fitted curve, though single readings scatter.

experiment: qHTS assay to test for compound auto fluorescence at 535 nm (green) in HEK293 cell free culture (AID 720682); details: cell-free medium, green autofluorescence 485/535 nm, active compounds read high; series mostly up to 91.3 µM; activity change: at the top concentration
Text: U.S. Tox21 Program National Center for Advancing Translational Sciences [NCATS] NIH Chemical Genomics Center [NCGC] U.S. Environmental Protection Agency [EPA] National Institutes of Environmental Health Sciences [NIEHS] National Toxicology Program [NTP] U.S. Food and Drug Administration [FDA] Tox21 Assay Overview: Compound auto fluorescence often interferes with screening of the compound library against various biological targets and signaling pathways. Some of these compounds may have fluorophoric properties. Such properties may interfere with the assay outputs resulting in false positives and/or negatives. To decrease such complications and ensure the compound activities are relevant in terms of biological response, the Tox21 10K compound library was screened for auto fluorescence. From the fluorophores used as reporter signals in our screening assays, the auto fluorescence equivalencies of compounds against three fluorophores have been evaluated: Triamterene, Fluorescein and Rose Bengal sodium for blue, green and red fluorescence, respectively. The fluorescence intensities were measured using Excitation/Emission wavelengths at 405/460nm, 485/535nm and 540/590nm for blue, green and red labels, respectively. This assay includes the green fluorescence data.
Tox21 Assay Protocol Summary: 5 uL of culture medium (DMEM containing 10% FBS) per well was dispensed into black wall/clear bottom 1536-well plates using a Multidrop Combi Dispenser (ThermoFisher Scientific, Waltham, MA). After 23 nL compound or DMSO vehicle was transferred into assay plate by a pintool work station (Kalypsys, San Diego, CA), fluorescence intensities in the assay plates were measured by an Envision (PerkinElmer, Shelton, CT) plate reader using three labels for measuring blue, green and red fluorescence at […] 460, 535 and 590nm respectively.
% is set by controls: 0 for no effect and ±100 for the full control effect.

Row | SMILES | activity change | outcome
1 | NCCN1CCOCC1 | -0.0127% (inactive) | 
2 | COC(=O)CCCCCCCC(=O)OC | -0.0673% (inactive) | 
3 | CCc1ccc(C=O)cc1 | 0.0175% (inactive) | 
4 | CCCN1C[C@H](CSC)C[C@@H]2c3cccc4[nH]cc(c34)C[C@H]21 | 0.343% [at 46 µM] (inactive) | 
5 | CCOC(=O)CC(=O)c1ccccc1 | 0.0752% (inactive) | 
6 | NC(CO)C(=O)NNCc1ccc(O)c(O)c1O (stereo not given) | 0.092% [at 46 µM] (inactive) | 
7 | CCCCCCCCOS(=O)(=O)O | -0.0221% (inactive) | 
8 | CCCCCCCCC(=O)Cl | 0.12% [at 95.7 µM] (inactive) | 
9 | C[C@H](N)[C@H](O)c1cccc(O)c1 | 0.048% [at 18.6 µM] (inactive) | 
10 | O=C(/N=N/C(=O)OCc1ccccc1)OCc1ccccc1 | 0.0065% (inactive) | 
11 | CCCCCCCCCCl | 0.114% (inactive) | 
12 | On1nnc2ccccc21 | -0.048% (inactive) | 
13 | NCCS |  | inactive
14 | CC1(C)S[C@@H]2[C@H](N=CN3CCCCCC3)C(=O)N2[C@H]1C(=O)O | -0.0823% [at 46 µM] (inactive) | 
15 | CCCOC(OCCC)OCCC | 0.0344% (inactive) | 
16 | COc1cc(C(=S)N2CCOCC2)cc(OC)c1OC | 0.001% [at 46 µM] (inactive) | 
17 | O=C(O)C(=O)Cc1ccccc1 | -0.232% (inactive) | 
18 | C=C1CC/C=C(\C)CC[C@@H]2[C@@H]1CC2(C)C | 0.0005% (inactive) | 
19 | CC(=O)Nc1ccc(S(=O)(=O)Nc2ccc([N+](=O)[O-])cc2)cc1 | -0.0065% [at 46 µM] (inactive) | 
20 | C[Si](C)=O | -0.0646% [at 9.17 µM] (inactive) | 

Row | SMILES | activity change | outcome
21 | CC(S)C(=O)NCC(=O)O (stereo not given) | -0.0016% [at 46 µM] (inactive) | 
22 | O=C(OCC1(COC(=O)c2cccnc2)CCCC(COC(=O)c2cccnc2)(COC(=O)c2cccnc2)C1O)c1cccnc1 | 0.0339% [at 46 µM] (inactive) | 
23 | CC(C)(C)OC(=O)c1ccc(O)cc1 | -0.0523% (inactive) | 
24 | Cc1nc2n(c(=O)c1CCN1CCC(c3noc4cc(F)ccc34)CC1)CCC[C@H]2O | 0.0269% [at 46 µM] (inactive) | 
25 | Nc1cccc(O)c1 | 1.07% [at 95.7 µM] (inactive) | 
26 | O=C(O)Cc1cn(-c2ccccc2)nc1-c1ccc(Cl)cc1 | 0.0233% [at 46 µM] (inactive) | 
27 | CCCCCCOC(=O)CC | 0.127% (inactive) | 
28 | O=C(O)c1cc(Br)c(O)c(Br)c1 | -0.0213% (inactive) | 
29 | COCCOCCOCCOCCO | 0.0173% (inactive) | 
30 | N[C@@H](CCC(=O)N[C@@H](CS)C(=O)NCC(=O)O)C(=O)O | -0.0001% [at 46 µM] (inactive) | 
31 | COc1nccnc1NS(=O)(=O)c1ccc(N)cc1 | -0.268% [at 46 µM] (inactive) | 
32 | C=C(C)C(=O)OCCN(CC)CC | -0.039% (inactive) | 
33 | COC(=O)C1CC(=O)C(C(=O)OC)CC1=O (stereo not given) | -0.0001% [at 3.72 µM] (inactive) | 
34 | CCCC(=O)C(C)=O | 0.0034% (inactive) | 
35 | CC(C)=CCOC(=O)c1ccccc1 | -0.0005% (inactive) | 
36 | Cc1cc2cc3c(C)cc(=O)oc3c(C)c2o1 | -0.0015% [at 18.6 µM] (inactive) | 
37 | CCCCN | 0.029% [at 46 µM] (inactive) | 
38 | CCC(C)(CCC(C)C)C(=O)O (stereo not given) | 0.0006% (inactive) | 
39 | CC1(CO)CN(c2ccccc2)NC1=O (stereo not given) | 0.017% (inactive) | 
40 | CCO[Si](CCCS)(OCC)OCC | 0.0189% (inactive) | 
